Assay results from the supplement of paper PMC10849652.
Of roughly 7,900 targets only a part is listed; those with a hit were picked by preference. About 0.6% of all pairs of compound and target were hits.

Assays:
Test in all cases: log2 fold change, soluble protein after heating vs DMSO (PISA); higher = thermal stabilisation; K562 cells, 10 uM, 30 min; active = over 0.2 and 3.5 SD of the protein, either way, in both replicates (recomputed)
[1] = compound: COC1=CC=C(C=C1)CN2C=CC3=C2C=C(C=C3)C(=O)NO
Summary of the method: (§1)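 K562 cells at 2×10^6 cells/mL were treated with 10 μM compound for 30 min. Aliquots were heated for 3 min across 48°C-58°C, pooled, and extracted in PBS with 0.5% NP-40 at 4°C; soluble protein was the supernatant after 21,000xg for 90 min. Soluble protein was quantified by TMTpro 16plex LC-MS/MS with channel sums equalised, and reported as log2 fold change in thermal stability against DMSO controls, with values from duplicates.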

filanesib = compound: CON(C)C(=O)N1N=C(c2cc(F)ccc2F)S[C@@]1(CCCN)c1ccccc1 [filanesib]
Summary of the method: as §1

zotarolimus = compound: CO[C@H]1C[C@@H]2CC[C@@H](C)[C@@](O)(O2)C(=O)C(=O)N2CCCC[C@H]2C(=O)O[C@H]([C@H](C)C[C@@H]2CC[C@H](n3cnnn3)[C@H](OC)C2)CC(=O)[C@H](C)/C=C(\C)[C@@H](O)[C@@H](OC)C(=O)[C@H](C)C[C@H](C)/C=C/C=C/C=C/1C [zotarolimus]
Summary of the method: as §1

idasanutlin = compound: COc1cc(C(=O)O)ccc1NC(=O)[C@@H]1N[C@@H](CC(C)(C)C)[C@](C#N)(c2ccc(Cl)cc2F)[C@H]1c1cccc(Cl)c1F [idasanutlin]
Summary of the method: as §1

alisertib = compound: COc1cc(Nc2ncc3c(n2)-c2ccc(Cl)cc2C(c2c(F)cccc2OC)=NC3)ccc1C(=O)O [alisertib]
Summary of the method: as §1

[2] = compound: COc1cc2nc(-c3cc(F)ccc3O)nc(N[C@@H]3CNC[C@H]3C(C)(C)O)c2cc1OC
Summary of the method: as §1

gefitinib = compound: COc1cc2ncnc(Nc3ccc(F)c(Cl)c3)c2cc1OCCCN1CCOCC1 [gefitinib]
Summary of the method: as §1

[3] = compound: COc1cccc2cc(-c3nc([C@H]4CC[C@H](C(=O)O)CC4)n4ncnc(N)c34)[nH]c12
Summary of the method: as §1

lapatinib = compound: CS(=O)(=O)CCNCc1ccc(-c2ccc3ncnc(Nc4ccc(OCc5cccc(F)c5)c(Cl)c4)c3c2)o1 [lapatinib]
Summary of the method: as §1

pictilisib = compound: CS(=O)(=O)N1CCN(Cc2cc3nc(-c4cccc5[nH]ncc45)nc(N4CCOCC4)c3s2)CC1 [pictilisib]
Summary of the method: as §1

[4] = compound: CS(=O)(=O)c1ccc(-c2cnc(N)c(C(=O)Nc3ccccc3)n2)cc1
Summary of the method: as §1

crizotinib = compound: C[C@@H](Oc1cc(-c2cnn(C3CCNCC3)c2)cnc1N)c1c(Cl)ccc(F)c1Cl [crizotinib]
Summary of the method: as §1

[5] = compound: C[C@@H]1COCCN1C2=NC(=NC(=C2)C3(CC3)S(=O)(=O)C)C4=C5C=CNC5=CC=C4
Summary of the method: as §1

[6] = compound: C[C@H](C1=CC=C(C=C1)C(=O)NC2=C3C=CNC3=NC=C2)N
Summary of the method: as §1

duvelisib = compound: C[C@H](Nc1ncnc2nc[nH]c12)c1cc2cccc(Cl)c2c(=O)n1-c1ccccc1 [duvelisib]
Summary of the method: as §1

gandotinib = compound: Cc1cc(Nc2cc(CN3CCOCC3)c3nc(C)c(Cc4ccc(Cl)cc4F)n3n2)n[nH]1 [gandotinib]
Summary of the method: as §1

tozasertib = compound: Cc1cc(Nc2cc(N3CCN(C)CC3)nc(Sc3ccc(NC(=O)C4CC4)cc3)n2)n[nH]1 [tozasertib]
Summary of the method: as §1

[7] = compound: Cc1cc(SCc2sc(-c3ccc(C(F)(F)F)cc3)nc2C)ccc1OCC(=O)O
Summary of the method: as §1

doramapimod = compound: Cc1ccc(-n2nc(C(C)(C)C)cc2NC(=O)Nc2ccc(OCCN3CCOCC3)c3ccccc23)cc1 [doramapimod]
Summary of the method: as §1

ispinesib = compound: Cc1ccc(C(=O)N(CCCN)[C@@H](c2nc3cc(Cl)ccc3c(=O)n2Cc2ccccc2)C(C)C)cc1 [ispinesib]
Summary of the method: as §1

Measured: log2 fold change

DIAPH1 (UniProt O60610)
inactive: [1] 0.008 | filanesib 0.083 | zotarolimus 0.081 | idasanutlin 0.04 | alisertib -0.099 | [2] -0.06 | gefitinib 0.046 | [3] -0.193 | lapatinib 0.075 | pictilisib 0.006 | [4] 0.047 | crizotinib -0.152 | [5] -0.054 | [6] 0.168 | duvelisib -0.058 | gandotinib -0.063 | tozasertib 0.153 | [7] 0.125 | doramapimod 0.135 | ispinesib -0.089

DHRS1 (UniProt Q96LJ7)
UniProt Q96LJ7, sequence (Q96LJ7 whole entry, looked up): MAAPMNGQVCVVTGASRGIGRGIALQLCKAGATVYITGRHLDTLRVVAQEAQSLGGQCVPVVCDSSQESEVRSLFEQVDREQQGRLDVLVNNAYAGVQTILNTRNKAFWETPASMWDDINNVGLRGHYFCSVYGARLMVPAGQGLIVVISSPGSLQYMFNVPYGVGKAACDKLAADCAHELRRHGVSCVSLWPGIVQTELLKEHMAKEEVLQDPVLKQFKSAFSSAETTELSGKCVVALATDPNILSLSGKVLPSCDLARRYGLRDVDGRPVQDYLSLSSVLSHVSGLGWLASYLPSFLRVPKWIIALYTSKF
active: idasanutlin 0.952
inactive: [1] 0.159 | filanesib 0.061 | zotarolimus 0.448 | alisertib -0.025 | [2] 0.115 | gefitinib 0.494 | [3] -0.113 | lapatinib 0.096 | pictilisib 0.009 | [4] 0.009 | crizotinib 0.248 | [5] 0.089 | [6] -0.028 | duvelisib 0.438 | gandotinib 0.297 | tozasertib 0.009 | [7] 0.571 | doramapimod 0.557 | ispinesib 0.247

DOHH (UniProt Q9BU89)
inactive: [1] -0.4 | filanesib -0.151 | zotarolimus 0.022 | idasanutlin -0.038 | alisertib -0.062 | [2] -0.041 | gefitinib 0.201 | [3] 0.084 | lapatinib -0.006 | pictilisib -0.171 | [4] 0.049 | crizotinib 0.06 | [5] 0.287 | [6] -0.154 | duvelisib 0.055 | gandotinib 0.029 | tozasertib 0.127 | [7] 0.022 | doramapimod 0.005 | ispinesib -0.015

EDEM2 (UniProt Q9BV94)
UniProt Q9BV94, sequence (Q9BV94 whole entry, looked up): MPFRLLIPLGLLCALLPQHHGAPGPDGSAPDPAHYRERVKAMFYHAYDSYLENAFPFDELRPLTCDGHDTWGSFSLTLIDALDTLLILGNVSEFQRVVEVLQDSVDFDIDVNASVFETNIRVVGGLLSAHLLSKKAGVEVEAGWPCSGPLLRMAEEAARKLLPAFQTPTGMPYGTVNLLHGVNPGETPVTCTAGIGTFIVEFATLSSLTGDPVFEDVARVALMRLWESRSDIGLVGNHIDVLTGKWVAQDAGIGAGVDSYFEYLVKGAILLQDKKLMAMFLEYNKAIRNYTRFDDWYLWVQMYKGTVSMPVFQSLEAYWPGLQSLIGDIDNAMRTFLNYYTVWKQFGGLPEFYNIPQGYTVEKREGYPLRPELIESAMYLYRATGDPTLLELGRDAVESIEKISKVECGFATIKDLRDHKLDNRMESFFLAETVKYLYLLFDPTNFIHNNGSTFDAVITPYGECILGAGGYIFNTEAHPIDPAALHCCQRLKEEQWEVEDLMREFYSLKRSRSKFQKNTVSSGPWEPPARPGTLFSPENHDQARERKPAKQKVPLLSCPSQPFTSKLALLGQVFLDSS
active: alisertib -0.441
inactive: [1] -0.149 | filanesib -0.03 | zotarolimus 0.022 | idasanutlin -0.154 | [2] 0.028 | gefitinib 0.033 | [3] 0.205 | lapatinib -0.064 | pictilisib 0.09 | [4] 0.036 | crizotinib 0.024 | [5] -0.119 | [6] 0.163 | duvelisib -0.074 | gandotinib -0.081 | tozasertib -0.015 | [7] 0.111 | doramapimod 0.065 | ispinesib -0.04

ECPAS (UniProt Q5VYK3)
inactive: [1] 0.004 | filanesib -0.004 | zotarolimus 0.033 | idasanutlin -0.127 | alisertib -0.001 | [2] 0.055 | gefitinib -0.007 | [3] -0.087 | lapatinib -0.033 | pictilisib 0.005 | [4] 0 | crizotinib -0.18 | [5] 0.01 | [6] 0.081 | duvelisib 0.024 | gandotinib -0.115 | tozasertib 0.048 | [7] 0.099 | doramapimod -0.032 | ispinesib -0.016

DDX39A (UniProt O00148)
inactive: [1] 0.135 | filanesib -0.021 | zotarolimus -0.017 | idasanutlin -0.093 | alisertib 0.066 | [2] -0.16 | gefitinib -0.015 | [3] -0.028 | lapatinib -0.007 | pictilisib 0.012 | [4] 0.062 | crizotinib -0.082 | [5] 0.079 | [6] 0.002 | duvelisib 0.051 | gandotinib -0.009 | tozasertib 0.043 | [7] 0.05 | doramapimod -0.069 | ispinesib -0.064

DCTN1 isoform 4 (UniProt Q14203)
UniProt Q14203, sequence (Q14203 whole entry, looked up): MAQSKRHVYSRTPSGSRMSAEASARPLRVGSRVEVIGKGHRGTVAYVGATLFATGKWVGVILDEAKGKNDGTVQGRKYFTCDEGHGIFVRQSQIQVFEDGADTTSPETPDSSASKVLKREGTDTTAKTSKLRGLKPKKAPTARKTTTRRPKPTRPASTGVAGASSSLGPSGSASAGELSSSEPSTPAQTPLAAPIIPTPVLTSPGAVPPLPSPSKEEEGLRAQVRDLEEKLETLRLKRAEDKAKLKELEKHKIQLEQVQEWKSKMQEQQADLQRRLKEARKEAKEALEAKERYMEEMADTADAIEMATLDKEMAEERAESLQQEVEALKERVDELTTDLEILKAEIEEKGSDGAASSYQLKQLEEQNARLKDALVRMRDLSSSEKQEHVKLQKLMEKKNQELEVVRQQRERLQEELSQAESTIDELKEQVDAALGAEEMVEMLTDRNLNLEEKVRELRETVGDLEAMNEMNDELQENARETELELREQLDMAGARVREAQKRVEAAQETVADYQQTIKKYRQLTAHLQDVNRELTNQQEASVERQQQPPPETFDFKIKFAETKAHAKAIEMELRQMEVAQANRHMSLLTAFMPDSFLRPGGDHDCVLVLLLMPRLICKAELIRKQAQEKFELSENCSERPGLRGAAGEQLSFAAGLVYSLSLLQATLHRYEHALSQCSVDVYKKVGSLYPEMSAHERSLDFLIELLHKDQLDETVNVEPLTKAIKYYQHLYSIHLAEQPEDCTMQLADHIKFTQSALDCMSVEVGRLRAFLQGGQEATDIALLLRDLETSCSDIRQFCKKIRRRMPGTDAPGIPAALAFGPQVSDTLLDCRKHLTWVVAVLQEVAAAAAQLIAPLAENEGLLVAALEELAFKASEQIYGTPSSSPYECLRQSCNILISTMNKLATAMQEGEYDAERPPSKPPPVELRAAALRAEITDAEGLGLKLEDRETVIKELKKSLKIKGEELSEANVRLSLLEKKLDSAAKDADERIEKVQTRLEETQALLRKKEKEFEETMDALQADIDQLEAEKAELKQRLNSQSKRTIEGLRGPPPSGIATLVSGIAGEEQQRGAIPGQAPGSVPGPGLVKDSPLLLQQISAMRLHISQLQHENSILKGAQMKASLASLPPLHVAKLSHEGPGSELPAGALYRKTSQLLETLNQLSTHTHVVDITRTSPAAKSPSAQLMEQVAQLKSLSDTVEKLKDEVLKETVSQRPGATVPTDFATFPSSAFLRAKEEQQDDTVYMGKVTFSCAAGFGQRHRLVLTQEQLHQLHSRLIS
inactive: [1] -0.007 | filanesib 0.047 | zotarolimus 0.095 | idasanutlin 0.012 | alisertib -0.045 | [2] 0.007 | gefitinib 0.042 | [3] -0.083 | lapatinib -0.007 | pictilisib -0.135 | [4] -0.013 | crizotinib -0.112 | [5] 0.015 | [6] 0.131 | duvelisib -0.045 | gandotinib 0.016 | tozasertib 0.037 | [7] 0.111 | doramapimod 0.088 | ispinesib -0.141

DHPS (UniProt P49366)
UniProt P49366, sequence (P49366 whole entry, looked up): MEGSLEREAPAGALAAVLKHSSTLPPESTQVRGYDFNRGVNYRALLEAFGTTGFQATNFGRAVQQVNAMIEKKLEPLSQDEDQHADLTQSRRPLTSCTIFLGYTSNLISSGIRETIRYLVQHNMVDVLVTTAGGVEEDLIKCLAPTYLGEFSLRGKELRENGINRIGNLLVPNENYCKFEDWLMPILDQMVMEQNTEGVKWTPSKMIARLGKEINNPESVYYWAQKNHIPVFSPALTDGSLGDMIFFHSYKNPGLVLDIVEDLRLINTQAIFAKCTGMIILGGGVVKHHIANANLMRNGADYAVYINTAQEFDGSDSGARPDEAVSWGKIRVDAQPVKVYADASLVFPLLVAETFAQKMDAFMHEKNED
active: [1] 0.268
inactive: filanesib -0.024 | zotarolimus -0.001 | idasanutlin 0.03 | alisertib -0.033 | [2] -0.047 | gefitinib -0.018 | [3] 0.063 | lapatinib 0.05 | pictilisib 0.024 | [4] 0.015 | crizotinib -0.008 | [5] 0.043 | [6] -0.047 | duvelisib 0.059 | gandotinib 0.032 | tozasertib -0.046 | [7] -0.054 | doramapimod 0.051 | ispinesib 0.067

DBNL isoform 3 (UniProt Q9UJU6)
UniProt Q9UJU6, sequence (Q9UJU6 whole entry, looked up): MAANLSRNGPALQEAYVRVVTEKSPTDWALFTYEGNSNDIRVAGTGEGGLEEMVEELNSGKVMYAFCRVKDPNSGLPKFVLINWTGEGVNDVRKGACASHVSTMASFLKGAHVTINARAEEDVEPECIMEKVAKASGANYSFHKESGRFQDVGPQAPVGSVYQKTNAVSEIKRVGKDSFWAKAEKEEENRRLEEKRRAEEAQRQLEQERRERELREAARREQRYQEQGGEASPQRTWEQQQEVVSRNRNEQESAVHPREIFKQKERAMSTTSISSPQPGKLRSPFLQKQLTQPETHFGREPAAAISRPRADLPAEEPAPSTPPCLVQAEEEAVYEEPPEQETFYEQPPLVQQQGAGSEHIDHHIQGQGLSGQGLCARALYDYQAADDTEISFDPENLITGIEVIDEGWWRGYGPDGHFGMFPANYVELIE
inactive: [1] 0.096 | filanesib 0.006 | zotarolimus -0.018 | idasanutlin 0.02 | alisertib 0.025 | [2] -0.002 | gefitinib 0.021 | [3] -0.016 | lapatinib 0.016 | pictilisib 0.027 | [4] 0.041 | crizotinib -0.116 | [5] 0.073 | [6] -0.016 | duvelisib 0.037 | gandotinib -0.094 | tozasertib 0.048 | [7] -0.015 | doramapimod 0.054 | ispinesib -0.048

EFCAB14 (UniProt O75071)
inactive: [1] 0.139 | filanesib -0.018 | zotarolimus 0.147 | idasanutlin 0.027 | alisertib 0.043 | [2] -0.014 | gefitinib 0.04 | [3] -0.04 | lapatinib 0.021 | pictilisib 0.06 | [4] 0.045 | [5] 0.083 | [6] 0.041 | duvelisib 0.006 | gandotinib -0.009 | tozasertib -0.097 | [7] -0.006 | doramapimod -0.01 | ispinesib -0.004
active: crizotinib -0.301

FAM117A (UniProt Q9C073)
inactive: [1] 0.105 | filanesib -0.025 | zotarolimus 0.008 | idasanutlin 0.076 | alisertib 0 | [2] -0.059 | gefitinib -0.004 | [3] 0.024 | lapatinib -0.026 | pictilisib -0.019 | [4] -0.039 | crizotinib -0.166 | [5] -0.013 | [6] -0.132 | duvelisib -0.119 | gandotinib -0.053 | tozasertib -0.12 | [7] 0.067 | doramapimod 0.017 | ispinesib 0.024

DYNC1LI2 (UniProt O43237)
UniProt O43237, sequence (O43237 whole entry, looked up): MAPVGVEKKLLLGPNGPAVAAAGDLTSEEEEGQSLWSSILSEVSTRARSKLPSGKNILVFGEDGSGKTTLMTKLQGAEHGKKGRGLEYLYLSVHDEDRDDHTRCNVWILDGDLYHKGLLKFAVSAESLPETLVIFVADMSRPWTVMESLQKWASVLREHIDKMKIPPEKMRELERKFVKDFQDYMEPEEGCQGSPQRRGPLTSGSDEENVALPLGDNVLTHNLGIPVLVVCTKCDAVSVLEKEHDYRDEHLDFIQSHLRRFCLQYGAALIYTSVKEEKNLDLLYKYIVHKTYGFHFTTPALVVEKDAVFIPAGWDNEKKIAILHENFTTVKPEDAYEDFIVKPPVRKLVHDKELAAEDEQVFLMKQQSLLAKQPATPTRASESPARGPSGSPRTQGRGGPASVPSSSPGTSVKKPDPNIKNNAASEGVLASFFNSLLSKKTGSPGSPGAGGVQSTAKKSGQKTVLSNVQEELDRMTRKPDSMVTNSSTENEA
inactive: [1] -0.19 | filanesib 0.384 | zotarolimus 0.005 | idasanutlin 0.092 | alisertib -0.053 | [2] 0.101 | gefitinib -0.099 | [3] -0.119 | lapatinib 0.116 | pictilisib -0.223 | [4] 0.025 | crizotinib 0.079 | [5] -0.283 | [6] 0.393 | duvelisib -0.049 | gandotinib 0.235 | tozasertib 0.018 | [7] 0.054 | doramapimod -0.121 | ispinesib -0.026

DBT (UniProt P11182)
UniProt P11182, sequence (P11182 whole entry, looked up): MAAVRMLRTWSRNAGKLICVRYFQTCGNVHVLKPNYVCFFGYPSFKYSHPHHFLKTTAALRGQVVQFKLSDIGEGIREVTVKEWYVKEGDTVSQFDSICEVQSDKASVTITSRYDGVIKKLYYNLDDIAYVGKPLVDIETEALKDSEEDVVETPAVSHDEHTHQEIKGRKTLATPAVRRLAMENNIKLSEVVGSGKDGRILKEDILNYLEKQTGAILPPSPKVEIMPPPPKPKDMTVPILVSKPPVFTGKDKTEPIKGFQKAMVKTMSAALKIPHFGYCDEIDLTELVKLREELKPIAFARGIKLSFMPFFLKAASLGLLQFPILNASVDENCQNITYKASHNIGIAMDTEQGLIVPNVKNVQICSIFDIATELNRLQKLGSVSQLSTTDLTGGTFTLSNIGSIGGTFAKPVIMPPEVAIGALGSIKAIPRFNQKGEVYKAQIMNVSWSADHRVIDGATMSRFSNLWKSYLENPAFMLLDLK
inactive: [1] 0.009 | filanesib 0.012 | zotarolimus 0.007 | idasanutlin 0.015 | alisertib 0.003 | [2] -0.006 | gefitinib -0.021 | [3] 0.039 | lapatinib 0.004 | pictilisib 0.052 | [4] -0.024 | crizotinib -0.01 | [5] -0.014 | [6] 0.054 | duvelisib 0.04 | gandotinib 0.005 | tozasertib 0.038 | [7] -0.042 | doramapimod 0.029 | ispinesib 0.009

CWC27 (UniProt Q6UX04)
inactive: [1] 0.047 | filanesib -0.017 | zotarolimus -0.068 | idasanutlin 0.014 | alisertib -0.043 | [2] 0.061 | gefitinib 0.021 | [3] -0.046 | lapatinib -0.004 | pictilisib -0.036 | [4] 0.03 | crizotinib 0.14 | [5] 0.145 | [6] -0.001 | duvelisib 0.144 | gandotinib 0.033 | tozasertib 0.077 | [7] 0.169 | doramapimod -0.091 | ispinesib -0.017

DDX46 (UniProt Q7L014)
inactive: [1] 0.109 | filanesib -0.003 | zotarolimus 0.046 | idasanutlin 0.029 | alisertib 0.434 | [2] 0.001 | gefitinib 0.041 | [3] -0.005 | lapatinib 0.026 | pictilisib 0.117 | [4] 0.12 | crizotinib 0.1 | [5] 0.185 | [6] -0.025 | duvelisib 0.144 | gandotinib -0.144 | tozasertib 0.109 | [7] 0.235 | doramapimod -0.087 | ispinesib 0.197

ESYT1 isoform 2 (UniProt Q9BSJ8)
UniProt Q9BSJ8, sequence (Q9BSJ8 whole entry, looked up): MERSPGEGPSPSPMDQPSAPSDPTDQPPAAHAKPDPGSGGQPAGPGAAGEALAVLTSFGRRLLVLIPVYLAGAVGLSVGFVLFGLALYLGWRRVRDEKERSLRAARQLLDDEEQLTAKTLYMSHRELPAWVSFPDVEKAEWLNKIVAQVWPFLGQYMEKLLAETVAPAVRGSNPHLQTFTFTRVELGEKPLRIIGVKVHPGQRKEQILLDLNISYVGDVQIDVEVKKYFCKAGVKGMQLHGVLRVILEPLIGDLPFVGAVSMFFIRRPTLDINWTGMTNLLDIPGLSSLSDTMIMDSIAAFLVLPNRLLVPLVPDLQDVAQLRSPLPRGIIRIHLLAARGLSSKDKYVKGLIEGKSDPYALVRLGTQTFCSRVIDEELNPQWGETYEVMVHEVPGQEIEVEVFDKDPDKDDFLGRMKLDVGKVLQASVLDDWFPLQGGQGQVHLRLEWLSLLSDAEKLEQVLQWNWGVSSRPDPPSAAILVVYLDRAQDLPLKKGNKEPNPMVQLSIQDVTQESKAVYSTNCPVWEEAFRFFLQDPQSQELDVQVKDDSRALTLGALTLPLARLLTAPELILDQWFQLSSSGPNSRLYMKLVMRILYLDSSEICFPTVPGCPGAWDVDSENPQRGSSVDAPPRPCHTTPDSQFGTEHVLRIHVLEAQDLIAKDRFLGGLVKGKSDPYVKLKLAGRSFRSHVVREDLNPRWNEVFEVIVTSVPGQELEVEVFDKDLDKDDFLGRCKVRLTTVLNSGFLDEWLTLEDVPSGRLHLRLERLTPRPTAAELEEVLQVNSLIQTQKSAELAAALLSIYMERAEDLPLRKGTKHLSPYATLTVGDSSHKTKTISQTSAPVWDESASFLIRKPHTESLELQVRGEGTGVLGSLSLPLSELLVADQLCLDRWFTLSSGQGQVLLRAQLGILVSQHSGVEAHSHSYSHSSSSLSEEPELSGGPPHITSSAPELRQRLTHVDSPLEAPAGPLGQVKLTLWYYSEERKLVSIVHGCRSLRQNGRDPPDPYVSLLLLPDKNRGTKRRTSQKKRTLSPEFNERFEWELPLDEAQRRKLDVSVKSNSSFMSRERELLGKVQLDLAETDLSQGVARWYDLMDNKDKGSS
inactive: [1] 0.042 | filanesib 0.013 | zotarolimus 0.08 | idasanutlin 0.08 | alisertib -0.094 | [2] 0.008 | gefitinib 0.053 | [3] -0.122 | lapatinib 0.089 | pictilisib -0.038 | [4] 0.021 | crizotinib -0.134 | [5] -0.076 | [6] 0.069 | duvelisib 0.014 | gandotinib 0.024 | tozasertib -0.017 | [7] 0.11 | doramapimod 0.083 | ispinesib -0.265
